Laboratory results taken from PubChem BioAssay AID1159580 (chemical genetic matrix, 2015).
Values joined by “and” are separate entries in the source; they are usually repeats but may differ in a detail not shown here. Equal values may be shown once. In all, about 5,500 compounds went through this assay and about 2,000 (36%) were called active. Roughly 18% stayed inconclusive and do not appear here. No stated cut-off is given here; in the data, active means normalized growth mostly below about 0.91 (no sharp cut-off); inconclusive means no clear call, values can overlap the other calls; inactive means mostly above about 0.92. The list shows a part of the results.

Test: chemical genetic growth profiling, strain panel (AID 1159580);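 further: tested at 20 µM; growth read once vehicle control cultures reached saturation at 30 °C; 1 = growth at the plate median or of vehicle wells; lower values mean less growth of the strain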
Details: S. cerevisiae deletion strains, growth OD

Measured: normalized growth

CC12CCCC(O)(C1)C1CC(C)(C)C1CC2 (configuration not stated)
inactive: locus YAL013W, strain DEP1, hits give low values 1.02 | locus YAL021C, strain ccr4, hits give low values 1 | locus YAL026C, strain drs2, hits give low values 1 | locus YAL030W, strain snc1, hits give low values 0.985 | locus YBL061C, strain skt5, hits give low values 0.993 | locus YBR009C, strain hhf1, hits give low values 0.947 | locus YBR021W, strain FUR4, hits give low values 1 | locus YBR023C, strain chs3, hits give low values 0.951 | locus YBR171W, strain sec66, hits give low values 0.987 | locus YBR229C, strain ROT2, hits give low values 1 | locus YBR231C, strain swc5, hits give low values 0.977 | locus YBR279W, strain paf1, hits give low values 0.959 | locus YCL011C, strain gbp2, hits give low values 0.965 | locus YCL016C, strain dcc1, hits give low values 0.971 | locus YCL029C, strain bik1, hits give low values 1 | locus YCL061C, strain MRC1, hits give low values 0.962 | locus YCL069W, strain vba3, hits give low values 0.998 | locus YCR088W, strain abp1, hits give low values 0.993 | locus YDL005C, strain med2, hits give low values 1 | locus YDL035C, strain GPR1, hits give low values 1 | locus YDL040C, strain nat1, hits give low values 0.997 | locus YDL074C, strain BRE1, hits give low values 1.03 | locus YDL101C, strain DUN1, hits give low values 1.03 | locus YDL134C, strain PPH21, hits give low values 1.03 | locus YDL185W, strain tfp1, hits give low values 1.02 | locus YDL192W, strain arf1, hits give low values 0.984 | locus YDR001C, strain nth1, hits give low values 1 | locus YDR069C, strain doa4, hits give low values 0.951 | locus YDR101C, strain arx1, hits give low values 0.985 | locus YDR162C, strain NBP2, hits give low values 0.997 | locus YDR195W, strain ref2 0.949 | locus YDR297W, strain sur2, hits give low values 0.927 | locus YDR318W, strain mcm21, hits give low values 1.02 | locus YDR334W, strain swr1, hits give low values 1.04 | locus YDR335W, strain msn5, hits give low values 1 | locus YDR388W, hits give low values 1.01 | locus YDR502C, strain sam2, hits give low values 1.05 | locus YEL003W, strain gim4, hits give low values 0.942 | locus YEL037C, strain rad23, hits give low values 1 | locus YEL061C, strain CIN8 (second series), hits give low values 1 | locus YEL061C, strain CIN8, hits give low values 1 | locus YER015W, strain faa2, hits give low values 1.01 | locus YER016W, strain bim1, hits give low values 0.995 | locus YER110C, hits give low values 1.02 | locus YER111C, strain swi4, hits give low values 1 | locus YER155C, strain BEM2, hits give low values 0.994 | locus YER167W, strain BCK2, hits give low values 0.992 | locus YFR010W, strain ubp6, hits give low values 0.979 | locus YGL078C, strain dbp3, hits give low values 1.05 | locus YGL086W, strain mad1, hits give low values 1.02 | locus YGL167C, strain pmr1, hits give low values 0.999 | locus YGL173C, strain kem1, hits give low values 0.977 | locus YGL227W, strain vid30, hits give low values 0.998 | locus YGL240W, strain doc1, hits give low values 0.915 | locus YGL248W, strain PDE1, hits give low values 1.03 | locus YGL253W, strain hxk2, hits give low values 0.991 | locus YGR135W, strain pre9, hits give low values 1.08 | locus YGR252W, strain gcn5, hits give low values 1.09 | locus YHR013C, strain ard1, hits give low values 1.01 | locus YHR027C, strain rpn1, hits give low values 1 | locus YHR030C, strain SLT2, hits give low values 0.945 | locus YHR079C, strain IRE1 (second series), hits give low values 1.01 | locus YHR079C, strain IRE1, hits give low values 0.971 | locus YHR094C, strain hxt1, hits give low values 1.01 | locus YHR129C, strain ARP1, hits give low values 1.01 | locus YHR142W, strain chs7, hits give low values 0.923 | locus YHR200W, strain rpn10, hits give low values 1.04 | locus YIL066C, strain RNR3, hits give low values 1.01 | locus YIL073C, strain SPO22, hits give low values 1.03 | locus YIL125W, strain kgd1, hits give low values 1.01 | locus YIR030C, strain dcg1, hits give low values 1.01 | locus YJL092W, strain hpr5, hits give low values 0.992 | locus YJL095W, strain BCK1 (second series), hits give low values 0.934 | locus YJL095W, strain BCK1, hits give low values 1.03 and 0.976 | locus YJL115W, strain asf1, hits give low values 1.01 | locus YJL129C, strain trk1, hits give low values 0.956 | locus YJL134W, strain LCB3, hits give low values 0.995 | locus YJL154C, strain vps35, hits give low values 1.01 | locus YJL164C, strain tpk1, hits give low values 0.946 | locus YJL166W, strain qcr8, hits give low values 0.945 | locus YJL168C, strain set2, hits give low values 1.03 | locus YJL187C, strain SWE1 (second series), hits give low values 1.04 | locus YJL187C, strain SWE1, hits give low values 0.937
active: locus YDR137W, strain rgp1, hits give low values 0.8 | locus YDR159W, strain sac3, hits give low values 0.841 | locus YDR392W, strain spt3, hits give low values 0.37 | locus YER155C, strain BEM2 (second series), hits give low values 0.795
